Test results taken from PubChem BioAssay AID1903 (Southern Research Specialized Biocontainment Screening …, 2009).
Among all 310,000 compounds or so, about 1,200 (0.39%) were called active. The rule behind the calls is not given here. Not all results are given here. Measured potencies and affinities stand elsewhere.

Molecular target: Large T antigen (Simian virus 40) (UniProt P03070)
Assay: SV40 large T antigen inhibitors, biochemical (AID 1903)
Conditions: SV40 large T antigen ATPase/helicase inhibition assay; at 20 µM; hits give high values

Chain of Large T antigen (Simian virus 40) (P03070 whole entry, looked up): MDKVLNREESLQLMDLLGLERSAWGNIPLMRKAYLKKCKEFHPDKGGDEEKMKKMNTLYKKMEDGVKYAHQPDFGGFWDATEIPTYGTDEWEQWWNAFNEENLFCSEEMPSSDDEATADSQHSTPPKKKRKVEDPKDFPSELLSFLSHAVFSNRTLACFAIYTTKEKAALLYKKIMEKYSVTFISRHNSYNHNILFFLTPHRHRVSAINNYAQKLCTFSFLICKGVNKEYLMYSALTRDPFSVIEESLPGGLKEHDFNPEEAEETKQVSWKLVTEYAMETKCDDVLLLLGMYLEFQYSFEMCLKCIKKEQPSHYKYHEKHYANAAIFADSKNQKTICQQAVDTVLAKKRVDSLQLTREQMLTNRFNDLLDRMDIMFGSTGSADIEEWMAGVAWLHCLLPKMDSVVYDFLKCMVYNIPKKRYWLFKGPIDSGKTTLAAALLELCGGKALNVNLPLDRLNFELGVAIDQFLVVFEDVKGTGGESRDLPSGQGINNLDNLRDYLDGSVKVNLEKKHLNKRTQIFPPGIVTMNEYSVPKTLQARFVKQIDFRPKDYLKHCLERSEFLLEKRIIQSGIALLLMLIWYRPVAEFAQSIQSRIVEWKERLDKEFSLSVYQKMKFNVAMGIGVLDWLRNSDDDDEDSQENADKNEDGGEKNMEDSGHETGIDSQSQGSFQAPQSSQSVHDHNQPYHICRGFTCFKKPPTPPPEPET

inhibition, inactive:
O=[N+]([O-])c1ccc(N2CCN(c3ccccn3)CC2)c(Cl)c1 9.91%
O=C(CSc1nnc(-c2ccco2)c(-c2ccco2)n1)c1ccccc1 -0.39%
CSc1nnc(-c2ccco2)c(-c2ccco2)n1 54.2%
COc1ccc(-n2nnnc2SCC(=O)NCCc2ccccc2)cc1OC 5.41%
Cc1cccc(-c2noc(CNC(=O)c3ccc4c(c3)OCO4)n2)c1 9.48%
CC(CCc1ccccc1)NC(=O)CCc1cn(C)c2ccccc12 (stereo unspecified) 8.16%
CCCCC(CC)CNC(=O)c1ncn[nH]1 (stereo unspecified) 9.07%
CCCCC(CC)CNC(=O)c1cccs1 (stereo unspecified) 0.58%
CC1(C)CN(c2ccc(N3CC(C)(C)C3=O)cc2)C1=O 7.74%
CC1(C)CN(c2ccc(F)cc2)C1=O 10%
Oc1ccc(/C=N/N=C/c2ccc(O)cc2)cc1 27.4%
COc1ccc(/C=N/N=C/c2ccc(OC)c(O)c2)cc1O 1.26%
Oc1ccc(N=Cc2ccc(OCc3ccccc3)cc2)cc1 15.6%
CC1CCCC(C)N1/N=C/c1ccc(O)c(O)c1 (stereo unspecified) 32.1%
CCn1c(CNC(=O)c2ccco2)nnc1SCC(=O)Nc1ccc(Br)cc1F 3.84%
CCN(CC)S(=O)(=O)c1ccc(Cl)c(NC(=O)COc2ccc(OC)cc2)c1 21.5%
COc1ccccc1Cn1cccc1C=O -6.2%
Cc1ccc(CCNC(=O)C2CCC(=O)N2Cc2ccc(F)cc2)cc1 (stereo unspecified) 8.48%
C/C(=N\O)c1ccc2[nH]ccc2c1 8.8%
CC(=O)Nc1ccc2[nH]ccc2c1 18.6%
COc1cc(/C=N/NC(=O)C(=O)NCc2ccco2)cc(Cl)c1O 28.7%
O=C(CNC(=O)c1ccco1)N/N=C/c1ccc(O)c([N+](=O)[O-])c1 -0.16%
COc1cc(/C=N/NC(=O)C(=O)NCC2CCCO2)cc(Cl)c1O (stereo unspecified) 22.2%
O=C(NCC1CCCO1)C(=O)N/N=C/c1ccc(O)c(Cl)c1 (stereo unspecified) 30.4%
COc1ccc(/C=N/NC(=S)NCC2CCCO2)cc1 (stereo unspecified) 7.07%
COc1cc(/C=N/NC(=O)C(=O)NCc2ccco2)cc(Br)c1O 29.1%
COc1cccc(/C=N/NC(=O)CNC(=O)c2ccco2)c1O 23.9%
Oc1c(Br)cc(/C=N/NC(=S)NCC2CCCO2)cc1Br (stereo unspecified) 27.3%
COc1ccc(OC)c(S(=O)(=O)N2CCC(C(=O)NC3CCCC3)CC2)c1 8.53%
NC(=O)CC(NC(=O)Cc1cccc2ccccc12)c1ccc(NC2CC3CCC2C3)c([N+](=O)[O-])c1 (stereo unspecified) 17.8%
O=C(CCn1c(=O)oc2ccccc21)N1CCN(c2ccc(F)cc2)CC1 2.5%
COC(=O)C1=C(C)NC(=O)NC1c1ccco1 (stereo unspecified) 8.25%
C=CCOc1ccc(Oc2cc(C)nc(SC)n2)nn1 19.1%
CCCOC(=O)c1cccc(NC(=O)C(C)(C)C)c1 -1.32%
O=C(CNC(=S)N(Cc1ccccc1Cl)C1CCCC1)NCCN1CCOCC1 3.17%
COc1cccc(O)c1CN1CCCC(C(=O)c2cccc(C(F)(F)F)c2)C1 (stereo unspecified) 4.62%
Cn1c(=O)c([N+](=O)[O-])c(NCC(O)c2ccccc2)c2ccccc21 (stereo unspecified) 21.3%
Cn1c(=O)[nH]c(=O)c2c1nc(CN1CCN(c3cccc(Cl)c3)CC1)n2CCc1ccccc1 1.29%
COc1ccc(-c2c(C#N)c(N)n(N)c(=O)c2C#N)cc1Cl 3.3%
O=C1/C(=C/c2ccncc2)N=C2CCCCCN12 18.3%
CN(C)c1ccc(/C=c2\sc3n(c2=O)CCCN=3)cc1 7.47%
COc1ccc(/C=C2/N=C3CCCCCN3C2=O)cc1OC 6.08%
COc1ccc(/C=C2\N=C3CCCCCN3C2=O)cc1OC 13.5%
O=c1/c(=C/c2ccc(O)cc2)sc2n1CCCN=2 29.1%
COc1ccc(/C=C2/N=C3CCCCCN3C2=O)cc1 4.2%
COc1ccc(/C=C2\N=C3CCCCCN3C2=O)cc1 3.96%
COc1cccc(/C=C2\N=C3CCCCCN3C2=O)c1 13.8%
CCC1Sc2ccc(S(=O)(=O)N3CCN(c4ccccc4)CC3)cc2NC1=O (stereo unspecified) -0.58%
O=C1C(=O)N(CCS(=O)(=O)c2ccccc2)c2ccc(F)cc21 3.86%
CN1CC(=O)N(CC(=O)Nc2cccc(S(=O)(=O)N3CCOCC3)c2)C1=O 4.06%
CCCc1nnc(NC(=O)C(=O)NCCN(CC)CC)s1 0.4%
COCCCNC(=O)COc1ccc(-c2nccc(-c3ccccn3)n2)cc1 4.04%
C=CCn1c(SCC(=O)N2CCCC2)nc2c([nH]c3ccccc32)c1=O 5.61%
CCCCn1c(SC(C)C(=O)c2ccc(OC)cc2)nc2cc(S(N)(=O)=O)ccc21 (stereo unspecified) 17.9%
COc1cc(OC)c(C(=O)N/N=C/c2ccoc2)cc1OC 13.6%
O=[N+]([O-])c1ccccc1CNCCCCO 0.09%
O=C(NCCC1=CCCCC1)c1ccc(Cl)c(S(=O)(=O)Nc2ccccc2)c1 -7.13%
Cc1ccc(C)c(NC(=O)CN(C)C(=O)c2nn(C)c(=O)c3ccccc23)c1 6.79%
CCOc1cc(/C=N/Nc2nnc(C)n2N)ccc1O 24.2%
CCOc1cc(/C=N/Nc2nncc(-c3ccccc3)n2)ccc1O 8.31%
CCOc1ccc(/C=N/Nc2nc(N3CCCC3)nc(N3CCCC3)n2)cc1OC -0.04%
COc1ccc(/C=N/Nc2nc(N3CCCCC3)nc(N3CCCCC3)n2)cc1[N+](=O)[O-] 4.11%
COc1ccc(/C=N/Nc2ncnc(Cl)c2N)cc1OC 19%
COc1ccc(/C=N/Nc2nc(N3CCCC3)nc(N3CCCC3)n2)cc1 -2.38%
Nc1c(Cl)ncnc1N/N=C/c1cccc(O)c1 28.2%
COc1ccc(/C=N/Nc2nc(Nc3ccccc3)nc(N3CCCCC3)n2)cc1OC -16.1%
O=c1c(Cl)c(Nc2cccc(Cl)c2)cnn1-c1nc2ccccc2s1 -0.81%
COCCCNC(=O)C(C)N1c2cccc3cccc(c23)S1(=O)=O (stereo unspecified) 3.72%
CCOC(=O)c1sc(=S)n(-c2ccc(OC)cc2)c1N 15.3%
Cc1ccc(CN2CCN(CC(=O)NCCCN3CCN(c4ccc(F)cc4)CC3)C2=O)cc1 3.02%
CCN1CCCC1CNC(=O)c1ccccc1Cl (stereo unspecified) -13.2%
COc1cccc(NC(=O)Cn2cnc3c(oc4nc5c(cc43)CCCC5)c2=O)c1 4.45%
CCNc1nc(NCC)nc(N/N=C/c2ccc(O)c(O)c2)n1 6.9%
CCNc1nc(NCC)nc(N/N=C/c2cc(OC)c(OC)c(OC)c2)n1 9.56%
OCc1ccccc1O[C@@H]1O[C@H](CO)[C@@H](O)[C@H](O)[C@H]1O 10.5%
[C-]#[N+][C@H](O[C@@H]1O[C@H](CO)[C@@H](O)[C@H](O)[C@H]1O)c1ccccc1 13.8%
C/C(=C1/SC(N2CCOCC2)=NC1=O)c1ccc(Br)cc1 -0.65%
CC1CCCCC1NC(=O)C1CCN(S(=O)(=O)c2cccc3nonc23)CC1 (stereo unspecified) 6.27%
CC1C(=O)NN=C1C(=O)N/N=C/c1cccs1 (stereo unspecified) 30%
COc1cc(OC)c(OC)cc1/C=N/NC(=O)CC1C(=O)NN=C1C (stereo unspecified) 8.13%
COc1ccc(/C=N\NC(=O)C2=NNC(=O)C2C)cc1 (stereo unspecified) 21.2%
COc1ccc(OC)c(/C=N/NC(=O)CC2C(=O)NN=C2C)c1 (stereo unspecified) 8.18%
CCCCC(CCCCl)C(=O)Nc1ccccc1 (stereo unspecified) 0.43%
CCN1CCCC1CNC(=O)COc1cc(=O)n(C)c2ccccc12 (stereo unspecified) -0.09%
CC(=O)C[C@H]1c2ccccc2S(=O)(=O)N1C1CCCC1 3.17%
CC(C)CCN1CCN(Cc2cccc3cccnc23)CC1CCO (stereo unspecified) -6.36%
CCN1CCN(C(=O)c2ccc(OCC(=O)Nc3ccc(F)cc3)c(OC)c2)CC1 4.11%
COc1ccc(N2Cc3ccccc3C2=O)cc1 2.48%
O=C1c2ccccc2CN1c1ccccc1 5.42%
CCN(Cc1ccccc1)S(=O)(=O)c1ccc(OC)c2ncccc12 11.3%
COc1cc(-c2noc(CCC(=O)NC3CCCCC3)n2)cc(OC)c1OC 25.3%
CN(C)c1ccc(Cl)cc1N 1.86%
COc1ccc(C(=O)c2ccc(OC)c(N)c2)cc1N 8.57%
O=C(CCS(=O)(=O)c1ccc(F)cc1)N1CCN(c2ccccc2)CC1 18.3%
CC(=C/c1ccc(C(C)C)cc1)/C=N/NC(=O)Cn1nc(C)cc1C 2.16%
Nc1nc(-c2cccs2)c(CC(=O)O)s1 23.1%
CC(=O)Nc1sc(NC(=O)c2ccccc2)nc1-c1cccs1 6.41%
O=[N+]([O-])c1cccc(C2(O)COc3ccccc3O2)c1 (stereo unspecified) 6.64%
CCn1c(COc2ccccc2)nnc1SCC(=O)NC1CCCCC1 8.87%
O=c1cc(CN2CCN(c3ccccc3)CC2)nc2scc(-c3ccccc3)n12 3.32%
CCOC(=O)C1CCN(Cc2cc(=O)n3c(-c4ccccc4)csc3n2)CC1 2.57%
